# Measured values reported in the supplement of paper PMC10720658.
# ± gives the standard deviation of the averaged measurements.
# System: AEK1 (Tb927.3.2440)
# Assay: percent reduction in TR-FRET probe signal relative to DMSO control; higher = stronger displacement of ATP-site probe (binding)
# Conditions: 1 µM; incubation time 1 h
row,Structure (SMILES),percent reduction in TR-FRET probe signal [%]
1,COc1ccc(-c2cc3c(C)nc(N)nc3n([C@H]3CC[C@H](OCCO)CC3)c2=O)cn1,-8.41 ± 7.5
2,O=C(Nc1c[nH]nc1-c1nc2cc(CN3CCOCC3)ccc2[nH]1)NC1CC1,52 ± 14
3,CN(C)Cc1cccc(N/C(=C2\C(=O)Nc3cc(C(=O)N(C)C)ccc32)c2ccccc2)c1,-0.927 ± 9.6
4,CCS(=O)(=O)Nc1ccc2c(c1)/C(=C(/Nc1ccc(CN3CCCCC3)cc1)c1ccccc1)C(=O)N2 [Hesperadin],97.4 ± 5.1
5,COc1cc(CCc2cc(NC(=O)c3ccc(N4C[C@@H](C)N[C@@H](C)C4)cc3)n[nH]2)cc(OC)c1,2.07 ± 10
6,Cn1cnc2c(F)c(Nc3ccc(Br)cc3Cl)c(C(=O)NOCCO)cc21 [Selumetinib (AZD6244)],11.4 ± 34
7,COc1cccc2cc(-c3nc([C@H]4CC[C@H](C(=O)O)CC4)n4ncnc(N)c34)[nH]c12,-0.417 ± 9.2
8,O=C(NC1CCNCC1)c1n[nH]cc1NC(=O)c1c(Cl)cccc1Cl,-2.75 ± 9.5
9,CC(C)(C)c1cnc(CSc2cnc(NC(=O)C3CCNCC3)s2)o1,-4.82 ± 4.6
10,Cc1cc2c(F)c(Oc3ncnn4cc(OC[C@@H](C)OC(=O)[C@H](C)N)c(C)c34)ccc2[nH]1,8.47 ± 14
11,COc1cc2nccc(Oc3ccc(NC(=O)C4(C(=O)Nc5ccc(F)cc5)CC4)cc3)c2cc1OC,-3.97 ± 6.1
12,CCNc1nc(Nc2cc(F)c(C(=O)N3CCOCC3)cc2OC)ncc1C(F)(F)F,11.9 ± 11
13,COc1ccc(-c2ccc3c(N4CCOCC4)nc(N4C[C@@H](C)O[C@@H](C)C4)nc3n2)cc1CO,-3.76 ± 6.3
14,Cn1cc(C=C2C(=O)Nc3cccnc32)c2ccccc21,-3.06 ± 6
15,CNc1nc(Nc2cnn([C@H]3CCN(C4COC4)C[C@@H]3F)c2Cl)ncc1C(F)(F)F,9.94 ± 3.4
